Sm TGR block – qHTS Assay for the Inhibitors of Schistosoma Mansoni Peroxiredoxins | Schistosoma mansoni thioredoxin glutathione reductase (TGR), Q962Y6 | purified TGR, DTNB reduction, TNB absorbance 405 nm | Potency, µM (series often up to 114 µM), inactives show top-dose activity change, negative = inhibition, most hits filed as inhibitors | 360,000 compounds, 3% hits; active = well fitted inhibition curve with a large enough effect; inconclusive = small, poorly fitted or top-dose-only effect; inactive = no such curve, though single readings can be large or run the other way; note: % is set by controls: 0 for no effect and ±100 for the full control effect; nearly all actives have a fitted effect of over 60% in size
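First, TGR (20 nM dispensed) and NADPH were mixed with compound. Second, a 15 min room-temperature incubation followed. Third, further NADPH and then DTNB were added to start the reaction. Finally, TNB absorbance was monitored kinetically.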
SARS PLpro yeast – qHTS of Yeast-based Assay for SARS-CoV PLP; S. cerevisiae expressing SARS-CoV PLpro, growth rescue; Potency, µM (series often up to 32.9 µM), for inactives: at the highest dose activity, positive = growth rescue, actives largely listed as activators; 330,000 compounds, 0.19% hits; AID 485353, 2010; calls by dose curve; note: 0% is about no effect; nearly all actives have a fitted effect of over 55% in size
Numbers without * were called inactive; [ ] = another dose, or the depositor's remark. In the library only some 3% were active in any assay of this set; here they are far more common. Potency is the fitted concentration of half-maximal effect.

How did O=C(NCc1ccccn1)c1ccco1 do in these assays?
Sm TGR block: 50µM*; SARS PLpro yeast: 1%

How did C=CCn1c(O)c(C(CC)=NCCc2ccccc2)c(=O)[nH]c1=O do in these assays?
Sm TGR block: 89µM*; SARS PLpro yeast: -7%

How did COc1ccc(-c2noc(CN(C)Cc3ccc(C)o3)n2)cc1 do in these assays?
Sm TGR block: 35µM*; SARS PLpro yeast: inconclusive

How did O=C(NCc1cccnc1)c1ccccc1NS(=O)(=O)c1ccc(F)cc1F do in these assays?
Sm TGR block: 40µM*; SARS PLpro yeast: -1%

Results for Oc1c(C(c2ccccc2F)N2CCOCC2)sc2nc(-c3ccco3)nn12 (centres undefined) ?
Sm TGR block: 14%

How did CCOC(=O)c1ccc(Nc2nc3nonc3nc2Nc2cccc(C)c2C)cc1 do in these assays?
Sm TGR block: 2%

How did CN(C(=O)CSc1nnc(-c2ccccc2F)o1)C1CCCCC1 do in these assays?
Sm TGR block: 2%

What do the screens show for `C#CCOCCOCCOCCNc1nc(N2CCN(C(=O)[C@H](CCCCN)n3cc(C(N)[C@H](C)CC)nn3)CC2)nc(N2CCN(C(=O)[C@H](CCC(=O)O)n3cc(C(N)[C@H](C)CC)nn3)CC2)n1` (some centres undefined)?
Sm TGR block: 16µM*; SARS PLpro yeast: 1%

How did N#CC1=C(N)OC2=C(C(=O)CCC2)C1CCc1ccccc1 (centres undefined) do in these assays?
Sm TGR block: -21%; SARS PLpro yeast: 5%

Results for O=C(Nc1ccc2cn[nH]c2c1)c1c(Cl)cccc1Cl ?
Sm TGR block: 1%; SARS PLpro yeast: 4%

Results for CS(=O)(=O)N(CC(=O)NCCSCc1ccco1)c1ccc2c(c1)OCO2 ?
Sm TGR block: inconclusive; SARS PLpro yeast: -1%

How did O=C(C1CCC(Cn2c(=O)c3sccc3n(Cc3ccccc3F)c2=O)CC1)N1CCOCC1 (centres undefined) do in these assays?
Sm TGR block: -4%

How did COc1cccc(CNC(=O)C(NS(=O)(=O)c2ccc3c(c2)oc(=O)n3C)C(C)C)c1 (centres undefined) do in these assays?
Sm TGR block: 0%

How did COc1ccc(C(=O)N2CCn3c2nc2ccccc23)cc1 do in these assays?
Sm TGR block: 7%[57.1 µM]; SARS PLpro yeast: 0%

Results for Cc1cccnc1NCc1ccc(O)c2ncccc12 ?
Sm TGR block: 0.28µM*; SARS PLpro yeast: inconclusive

How did Cc1nn2c(C)c(C(=O)N3CCN(c4ccc(Cl)cc4)CC3)cnc2c1-c1ccc(F)cc1 do in these assays?
Sm TGR block: 2%

How did Cc1ccccc1-c1nn(-c2ccc(F)cc2F)cc1CNCCN(C)C do in these assays?
Sm TGR block: -1%; SARS PLpro yeast: -2%

What do the screens show for `CCOc1ccc(CN2CCNC(=O)C2CC(=O)NCCC2=CCCCC2)cc1` (centres undefined)?
Sm TGR block: -26%[57.1 µM]; SARS PLpro yeast: -2%

How did COc1ccc2cc(CNc3ccc(C)cc3)c(=O)n(CC(=O)Nc3ccc(C)cc3Cl)c2c1 do in these assays?
Sm TGR block: 1%

Results for O=C(Cn1c(=O)n(Cc2ccc(F)cc2)c(=O)c2sc3ccccc3c21)NCc1ccccc1 ?
Sm TGR block: 10%

Results for CN(CCC1CCOCC1)C(=O)CC1C(=O)NCCN1Cc1ccoc1 (centres undefined) ?
Sm TGR block: inconclusive; SARS PLpro yeast: 1%

How did O=C(NCc1ccco1)c1ccccc1NS(=O)(=O)c1ccc(Cl)s1 do in these assays?
Sm TGR block: 28µM*; SARS PLpro yeast: -53%

What do the screens show for `O=C(NC1CCCC1)C(c1ccccc1)N(Cc1ccc(F)cc1)C(=O)c1csnn1` (centres undefined)?
Sm TGR block: -5%; SARS PLpro yeast: 0%

What do the screens show for `Cn1cnc(S(=O)(=O)N2CCC(C(=O)NCc3ccccc3Cl)CC2)c1`?
Sm TGR block: 7%

How did OC(CN1CCN(Cc2ccc3c(c2)OCO3)CC1)c1c[nH]c2ccccc12 (centres undefined) do in these assays?
Sm TGR block: -17%; SARS PLpro yeast: 2%

How did CS(=O)(=O)c1nc(S(=O)(=O)c2ccc(Cl)cc2)c(NCc2ccccn2)s1 do in these assays?
Sm TGR block: 35µM*; SARS PLpro yeast: -1%

What do the screens show for `O=C(NCc1ccc2c(c1)OCO2)c1nc(S(=O)(=O)Cc2ccccc2F)ncc1Cl`?
Sm TGR block: 25µM*; SARS PLpro yeast: 14%

How did COc1cc(OC)cc(C(=O)NC(=S)NCc2ccco2)c1 do in these assays?
Sm TGR block: inconclusive; SARS PLpro yeast: 15%

What do the screens show for `CCOC(=O)c1cc(-c2ccc(N3CCOCC3)cc2)nn1-c1ccccc1`?
Sm TGR block: 9%; SARS PLpro yeast: 22%

How did CCCCOc1ccc(CNC(=O)Cc2ccc(NC(=O)N3CCCCc4ccccc43)cc2)cc1 do in these assays?
Sm TGR block: -1%

Screens (PubChem)
